This is a sample that favours compounds with a hit; in the whole collection about 7.5% have one here.
NPC1 promoter act – NPC1 promoter activation | Potency, µM (top dose mostly 9.22 µM), for the others: at the top dose activation, most hits filed as activators | Huh7 NPC1 promoter luciferase reporter, 24 h | hit rate 2.4% among 320,000 | AID 485313; note: % of control where 0% means no effect; nearly all actives have a fitted effect of over 60% in size
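Stably transfected Huh7 (NPC1 promoter→luciferase), 1500 cells/well in Opti-MEM + 10% FBS, 2 h settle, then compound 24 h at 37 °C. Luminescence after 10 min with Amplite reagent.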
SMN2 splice enh – enhancers of SMN2 splice variant expression; AID 1458; hit rate 2.8% among 210,000; HEK293 SMN2-luciferase splicing reporter, luminescence, 30-36 h; Potency, µM (top dose mostly 46.1 µM), inactives show at the top dose activity change, positive = activation, most hits filed as activators; note: % of control where 0% means no effect; nearly all actives have a fitted effect of over 55% in size
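HEK293 cells carry an SMN2 […]–luciferase reporter in which exon 7 inclusion puts luciferase in frame. Cells were plated 10-12 h before compound addition, then incubated 30-36 h at 37C. ONE-Glo luminescence was read; sodium butyrate at 4.5 mM final served as control.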
ELG1 genotox – genotoxicity induction in ELG1-luciferase HEK293T cells; HEK293T ELG1-luciferase reporter, luminescence, 16 h; Potency, µM (highest dose often 46 µM), for the others: top-dose activity change, positive = activation, hits mostly activators; hit rate 1.3% among 330,000; AID 504466; note: % of control where 0% means no effect; nearly all actives have a fitted effect of over 60% in size
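Quantitative HTS format in 1536-well plates. HEK293T ELG1-luciferase reporter cells receive test compound and are incubated 16 hr at 37 °C, 5% CO2; ONE-Glo added, 30 min room temperature, then luminescence read.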
FLuc counter – firefly luciferase modulation, counter-screen for miR-21 project | purified FLuc, Km substrates, luminescence inhibition | AID 588342 | hit rate 6.9% among 360,000 | P08659 | Potency, µM (top dose mostly 57.5 µM), without a hit: at the highest dose activity change, negative = inhibition, hits mostly inhibitors;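 note: plate controls were vehicle for no effect and reference inhibitor for full effect; nearly all actives have a fitted effect of over 55% in size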
Target sequence (P08659 whole entry, looked up): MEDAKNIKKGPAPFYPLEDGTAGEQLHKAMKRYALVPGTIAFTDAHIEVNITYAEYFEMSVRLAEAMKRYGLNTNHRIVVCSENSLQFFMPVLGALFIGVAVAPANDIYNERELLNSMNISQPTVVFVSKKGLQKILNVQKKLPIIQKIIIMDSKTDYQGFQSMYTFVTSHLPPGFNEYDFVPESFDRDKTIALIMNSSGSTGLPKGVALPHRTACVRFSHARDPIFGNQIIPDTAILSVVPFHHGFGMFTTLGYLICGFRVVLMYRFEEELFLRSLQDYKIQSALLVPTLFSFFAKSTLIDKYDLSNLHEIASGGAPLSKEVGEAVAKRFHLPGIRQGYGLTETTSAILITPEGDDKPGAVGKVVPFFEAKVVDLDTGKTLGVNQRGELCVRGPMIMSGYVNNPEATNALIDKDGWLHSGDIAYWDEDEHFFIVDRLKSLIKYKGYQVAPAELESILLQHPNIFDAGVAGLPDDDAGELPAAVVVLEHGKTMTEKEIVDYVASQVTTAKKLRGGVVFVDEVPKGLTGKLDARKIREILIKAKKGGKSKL
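Purified P. pyralis luciferase (10nM final) with 10uM D-luciferin and 10uM ATP (Km levels) in 50mM Tris acetate pH 7.5, 10mM Mg acetate, 0.01% Tween-20, 0.05% BSA; qHTS 6-point titration, ~60 µM downward; luminescence read.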
KinaseGlo FLuc – Kinase-Glo luciferase inhibition (counter-screen). hit rate 0.28% among 200,000. Kinase-Glo luciferase, ATP luminescence, 8 min. Potency, µM (doses to about 38.3 µM), for inactives: at the highest dose activity change, negative = inhibition, hits mostly inhibitors; note: % is set by controls: 0 for no effect and ±100 for the full control effect; nearly all actives have a fitted effect of over 60% in size
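Compounds were added to a substrate mix at pH 7.2 (50 mM imidazole, 10 uM ATP, within the enzyme's linear range), followed by Kinase-Glo detection reagent; luminescence was measured after 8 minutes at ambient temperature.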
Rab9 promoter act – activators of Rab9 promoter | Huh7 Rab9 promoter-luciferase reporter, luminescence, 24 h | Potency, µM (doses to about 9.22 µM), for the others: at the highest dose activation, negative = inhibition, most hits filed as activators | AID 485297 | hit rate 2.8% among 320,000; note: % of control where 0% means no effect; nearly all actives have a fitted effect of over 60% in size
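Huh7 cells stably carrying Rab9 promoter–luciferase reporter, plated 1500 cells/well, compound added after 2 h and incubated 24 h at 37 °C; luciferase luminescence then read after 10 min with detection reagent.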
Starred values were filed as active, the others as inactive; ? = inconclusive; nt = no result given; [ ] = remark or other dose. Calls come from the whole dose curve; as a rule, active = well fitted curve in the direction sought with a large enough effect; inconclusive = small, poorly fitted or top-dose-only effect, or another doubt; inactive = no such curve, though single readings can be large; an effect the other way counts as inactive or inconclusive. Potency is the fitted concentration of half-maximal effect.

SMILES	NPC1 promoter act	SMN2 splice enh	ELG1 genotox	FLuc counter	KinaseGlo FLuc	Rab9 promoter act
COc1ccccc1Nc1nc2ccccc2n1C	?	11µM*	?	15µM*	-8%	2.8µM*
COc1ccc2c(c1)CCc1c(C(=O)NC3CCCCC3)noc1-2	1.4µM*	7.1µM*	?	1.3µM*	-12%	1.1µM*
CCOc1ccc(/C=C2\SC(=S)N(CC(=O)NCCCN3CCOCC3)C2=O)cc1	1%	nt	-8%	3µM*	nt	19%
C[C@H]1C(=O)N(C)CCN1C(=O)c1cccc(OC2CCN(CC(C)(C)C)CC2)c1	4%	nt	4%	1%	nt	-3%
CC(C)(C)OC(=O)N[C@@H](Cc1ccccc1)[C@H](O)c1ccco1	0%	nt	0%	6%	nt	-1%
O=C(COC(=O)c1ccc(F)c(S(=O)(=O)N2CCOCC2)c1)c1ccc(Cl)cc1	-2%	nt	-1%	8.5µM*	nt	2%
Nc1ccc2oc(C3CCCCC3)nc2c1	?	11µM*	?	24µM*	-3%	?
CCOC(=O)c1ccc(NC(=O)Cn2nnc3ccccc32)cc1	3.5µM*	-4%	?	11µM*	0%	2.8µM*
O=C(COc1ccc(F)cc1)Nc1ccc2c(c1)OCCO2	2.8µM*	nt	?	5.4µM*	nt	4µM*
O=C(CCS(=O)(=O)c1cc(Br)cc2c1N(C(=O)C1CC1)CC2)N1CCN(c2cccc(C(F)(F)F)c2)CC1	nt	6%	nt	-12%	nt	nt
COc1ccc(NC(=O)c2ccc3c(=O)n4c(nc3c2)CCCCC4)cc1	0%	nt	-4%	27µM*	nt	-2%
C=C(C)CSc1nc(N)c(C#N)c(-c2ccc(C)cc2)c1C#N	nt	2%	nt	15µM*	-4%	nt
CC(=O)Nc1sc(N/N=C\c2ccc(O)cc2)nc1-c1cccs1	11%	nt	?	12µM*	nt	22%
CCC(=O)Nc1ccccc1C(=O)OCC(=O)Nc1ccc(S(N)(=O)=O)cc1	0%	18%	-3%	2%	2%	2%
O=C(CCNc1ccccc1)c1ccc2c(c1)OCO2	2.2µM*	2%	?	4.8µM*	0%	2.5µM*
COc1ccc(C(=O)Nc2ccc3c(c2)CCCN3S(=O)(=O)c2ccc(C)cc2)c(OC)c1	nt	nt	nt	-1%	nt	nt
COc1ccccc1NC(=O)CSc1nnc(NC(=O)Nc2ccc(C)cc2)s1	nt	nt	nt	2.1µM*	nt	nt
CC(=O)Nc1nc(C)c(-c2csc(Nc3cccc(C(C)=O)c3)n2)s1	-20%	nt	0%	?	nt	0.71µM*
CC(C)(C)c1ccc(C(=O)NCCC(=O)N2CCCC2)cc1	2.2µM*	nt	21µM*	9.5µM*	nt	4µM*
COc1cc(NC(=O)C2CC2)c(OC)cc1NC(=O)CCC(=O)NC1CCN(Cc2ccccc2)CC1	-4%	5%	-3%	4%	-3%	-3%
O=C(Nc1onc2c1CCCC2)c1ccccc1	nt	?	nt	4.8µM*	nt	nt
CCN(CC(=O)Nc1ccccc1C(F)(F)F)C(=O)CSCc1ccc(C)cc1	-2%	nt	-25%	-2%	nt	2%
COc1nc(-c2ccccc2)cc(-c2ccc(OC)c(OC)c2)n1	5%	20%	-12%	?	0%	8%
CN(C)S(=O)(=O)Oc1ccsc1C(=O)Nc1cccc(Cl)c1	-1%	-21%	-5%	-4%	-2%	-8%
Cc1cccc(NC(=O)/C(C#N)=C/c2ccc[nH]2)c1C	?	nt	?	-12%	nt	4µM*
SMILES	NPC1 promoter act	SMN2 splice enh	ELG1 genotox	FLuc counter	KinaseGlo FLuc	Rab9 promoter act
O=C(N/N=C/c1cn(-c2ccccc2)nc1-c1cc2ccccc2o1)c1ccncc1	2.8µM*	7.1µM*	?	1.9µM*	0%	2.2µM*
Cc1ccc(S(=O)(=O)N2CCCCC2)cc1C(=O)NCCN1CCOCC1	-2%	nt	0%	-2%	nt	-1%
CN(C)C(=O)C1Cc2ccccc2CN1S(=O)(=O)c1ccc(F)cc1 (configuration not stated)	-3%	nt	1%	1%	nt	-2%
Cc1ccc(NC(=O)/C(C#N)=C\c2ccc(Cl)cc2Cl)cc1C	nt	-15%	nt	-19%	nt	nt
CC(=O)Nc1ccc(OS(=O)(=O)c2c(C)cc(C)cc2C)cc1	3%	-5%	-3%	-17%	0%	0%
COCCCNC(=O)c1ccccc1NS(=O)(=O)c1ccc(C)cc1	-5%	nt	-5%	4%	2%	-5%
COc1ccc(-n2nc([N+](=O)[O-])c(=NCCc3ccc(C)cc3)n2O)cc1	?	nt	-1%	-6%	nt	?
CCCCCCCCCC(=O)N[C@@H]1c2cc(OC)c(OC)cc2C[C@H]1OCc1ccccc1	nt	nt	-2%	nt	nt	nt
OCC1(CCc2ccccc2)CCCN(CCCc2ccccc2)C1 (configuration not stated)	3%	nt	-2%	1%	nt	0%
C[C@@]12C[C@H](O)C3[C@H](CCC4=CC(=O)CC[C@]43C)[C@H]1CC[C@@H]2c1csc(N)n1 (some centres not stated)	nt	-3%[9.22 µM]	nt	nt	1%[7.66 µM]	nt
CC(=O)c1cccc(N=Cc2c(O)ccc3ccccc23)c1	-1%	nt	0%	?	nt	4%
CCN1/C(=C\C(=S)Nc2ccccc2)Sc2ccccc21	?	?	?	13µM*	1%	2.8µM*
CN(C)c1ccc(/C=C2\N=C(C(C)(C)C)OC2=O)cc1	1%	nt	0%	1.5µM*	nt	-4%
Cc1ccc(/C=C2\SC(=S)N(CC3CCCO3)C2=O)o1 (configuration not stated)	17%	nt	4%	21µM*	nt	?
COc1ccc(/C=C(\C#N)C(=O)OCC(=O)Nc2ccc(-c3nc4ccc(C)cc4s3)cc2)cc1	0.45µM*	2.5µM*	0.65µM*	1.7µM*	1%	0.4µM*
Cc1sc(-c2cc3ccccc3oc2=O)nc1-c1ccc(Cl)cc1	nt	nt	nt	-3%	nt	nt
O=C(Nc1cccc(-c2cn3ccccc3n2)c1)c1cc2ccccc2oc1=O	?	?	17%	1.5µM*	-1%	?
CCC(C)c1ccc(OCC(=O)Nc2cccc3ccc(C)nc23)cc1 (configuration not stated)	nt	?	nt	0%	nt	nt
COc1cc(C=C(c2nc3ccccc3s2)c2nc3ccccc3s2)cc(OC)c1O	2%	-16%	-2%	15µM*	2%	-4%
CC(C)CNC(=O)c1cc(-c2ccco2)on1	4µM*	?	?	13µM*	-8%	4µM*
Cc1cccn2cc(-c3cccc(NC(=O)C(C)C)c3)nc12	nt	?	nt	11µM*	nt	nt
O=C(Nc1ccc(N2CCOCC2)c(Cl)c1)c1ccc(F)cc1	?	11µM*	2%	13µM*	4%	2.5µM*
CCn1c(CNC(=O)c2ccccc2OC)nnc1SCC(=O)c1ccc(F)cc1	0%	nt	-1%	?	nt	-5%
CCOc1ccc(CNC(=O)CCc2c(C)nn(-c3ccc(N4CCOCC4)nn3)c2C)cc1	nt	nt	nt	2%	nt	nt
COc1cc(/C=C2\COC/C(=C\c3ccc(O)c(OC)c3)C2=O)ccc1O	-11%	nt	-17%	17µM*	nt	-43%

Assay outcomes (PubChem BioAssay)
